For the assay, the system named is primary human hepatic stellate cells (donor 1). As to the kind of experiment: scaled lipid accumulation score (0 = DMSO-like, 1 = nortriptyline-like); higher = stronger HSC inactivation (lipid re-accumulation), active = hit call of the paper. As to conditions: 48 h.
The mark [1] stands for this setting: library stock concentration: 10 mM.
The mark [2] stands for this setting: library stock concentration: 1 mM.
The mark [3] stands for this setting: library stock concentration: 3.33 mM.
Setting [4] is: library stock concentration: 80 uM.
Setting [5] is: library stock concentration: 400 uM.
Where [6] appears, read: library stock concentration: 2 mM.

Structures can show the parent of a compound that is named as a salt. The whole screen tested about 5,800 compounds, of which about 620 (11%) showed activity. The full list was thinned out, with actives kept by preference. Values without a mark were called inactive.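 Rule for the calls: active = score above a cut-off or among the top three wells of a plate; in these data no inactive exceeds 0.85.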

In the case of `COC(=O)C(N)Cc1ccc(Cl)cc1` (racemic) [DL-p-Chlorophenylalanine methyl ester hydrochloride], the “scaled lipid accumulation score” value under setting [1] was at most 0.

As to `CCCCCCCC/C=C\CCCCCCCC(=O)OC[C@@H](O)COP(=O)(O)O` [1-Oleoyl Lysophosphatidic Acid (sodium salt)], the “scaled lipid accumulation score” value under setting [2] was at most 0.

Consider `CCCCCCCC/C=C\CCCCCCCC(=O)OC[C@@H](O)COP(=O)(O)O` [1-Oleoyl Lysophosphatidic Acid], for which the “scaled lipid accumulation score” value under setting [2] is at most 0.

With `CCCCCCCCCCOc1ccc(OCC(=O)Cn2cc(C(=O)OC)c3cc(C(=O)O)ccc32)cc1`, the “scaled lipid accumulation score” value under setting [2] was at most 0.

Turning to `CCCCCCC(Sc1nc(Cl)cc(NCc2ccc(-c3ccccc3)cc2)n1)C(=O)O` (centres undefined), the “scaled lipid accumulation score” value under setting [2] was at most 0.

For the compound `CCCCCC(=O)CCC1C(=O)C=CC1C/C=C\CCCC(=O)O` (centres undefined) [13,14-dihydro-15-keto Prostaglandin J2], under setting [2], the “scaled lipid accumulation score” value is at most 0.

Turning to `CCCCC[C@H](O)/C=C/[C@H]1OC(O)C[C@H](O)[C@@H]1C/C=C\CCCC(=O)O` (some centres undefined) [Thromboxane B2], under setting [2], the “scaled lipid accumulation score” value was at most 0.

Turning to `CC(C)CCN1C(=O)N(CCN(C)C)C(=O)C12CCN(Cc1cn(C)c3ccccc13)CC2`, under setting [1], the “scaled lipid accumulation score” value was 0.692 (active).

As for `C[C@@H]1[C@H](O)[C@@H](C)/C=C/C=C/C=C/C=C/C=C/C=C/C=C/[C@H](O[C@@H]2O[C@H](C)[C@@H](O)[C@H](N)[C@@H]2O)C[C@@H]2O[C@](O)(C[C@@H](O)C[C@@H](O)[C@H](O)CC[C@@H](O)C[C@@H](O)CC(=O)O[C@H]1C)C[C@H](O)[C@H]2C(=O)O` [Amphotericin b], the “scaled lipid accumulation score” value under setting [1] is at most 0.

As to `C[C@@H]1[C@H](O)[C@@H](C)/C=C/C=C/C=C/C=C/C=C/C=C/C=C/[C@H](O[C@@H]2O[C@H](C)[C@@H](O)[C@H](N)[C@@H]2O)C[C@@H]2O[C@](O)(C[C@@H](O)C[C@@H](O)[C@H](O)CC[C@@H](O)C[C@@H](O)CC(=O)O[C@H]1C)C[C@H](O)[C@H]2C(=O)O` [Amphotericin B], the “scaled lipid accumulation score” value is 0.003. For the same compound, under setting [3], the “scaled lipid accumulation score” value is 0.002. Besides, the “scaled lipid accumulation score” value under setting [1] is at most 0.

With `S=C(Nc1ccccc1)Nc1nccs1` [1-Phenyl-3-(2-thiazolyl)-2-thiourea], the “scaled lipid accumulation score” value under setting [1] is at most -0.055.

Take `COc1cccc(Nc2c(C(N)=O)cnc3c(C)cc(S(=O)(=O)c4cccc(C(=O)N(C)C)c4)cc23)c1`: the “scaled lipid accumulation score” value was at most 0 under setting [3] and at most 0 under setting [1].

With `CCCCCC(O)C=CC1C(O)CC(=O)C1CCCCCCC(=O)O` [15(R)-Prostaglandin E1], the “scaled lipid accumulation score” value under setting [2] is at most 0.

Consider `CCCCCC(O)C=CC1C(O)CC(=O)C1CCCCCCC(=O)O` (centres undefined) [8-iso Prostaglandin E1], for which the “scaled lipid accumulation score” value under setting [2] is at most 0.

On to `COc1cc(C)c(Sc2cnc(NC(=O)c3ccc(CNC(C)C(C)C)cc3)s2)cc1C(=O)N1CCN(C(C)=O)CC1` (centres undefined) [listing 1 of 2 here], for which the “scaled lipid accumulation score” value under setting [1] is 0.891 (active).

Regarding `COc1cc(C)c(Sc2cnc(NC(=O)c3ccc(CNC(C)C(C)(C)C)cc3)s2)cc1C(=O)N1CCN(C(C)=O)CC1` (centres undefined), the “scaled lipid accumulation score” value by setting is: under setting [4], at most -0.009; under setting [5], at most -0.009; under setting [6], 0.095; under setting [1], 0.769.

Consider `COc1cc(C)c(Sc2cnc(NC(=O)c3ccc(CNC(C)C(C)C)cc3)s2)cc1C(=O)N1CCN(C(C)=O)CC1` (centres undefined) [listing 2 of 2 here], for which the “scaled lipid accumulation score” value was 0.006 under setting [4], at most 0 under setting [5] and 0.398 under setting [6].

Regarding `CC(C(O)c1ccc(O)cc1)N1CCC(Cc2ccccc2)CC1.CC(C(O)c1ccc(O)cc1)N1CCC(Cc2ccccc2)CC1.O=C(O)C(O)C(O)C(=O)O` (centres undefined) [Ifenprodil tartrate], under setting [1], the “scaled lipid accumulation score” value is 1.11 (active).

Consider `CC(C(O)c1ccc(O)cc1)N1CCC(Cc2ccccc2)CC1` (centres undefined) [Ifenprodil Tartrate], for which the “scaled lipid accumulation score” value was at most 0 under setting [3] and 0.077 under setting [1].

Consider `CC(C(O)c1ccc(O)cc1)N1CCC(Cc2ccccc2)CC1` (centres undefined) [Ifenprodil], for which the “scaled lipid accumulation score” value runs as follows: (library stock concentration: 6.1 mM) 0.223; (library stock concentration: 9.6 mM) 0.096.

Consider `C[C@@H](CN1CCC(Cc2ccccc2)CC1)[C@@H](O)c1ccc(O)cc1` [Ro 25-6981 hydrochloride], for which the “scaled lipid accumulation score” value under setting [1] was at most 0.

`CC(C(O)c1ccc(O)cc1)N1CCC(Cc2ccccc2)CC1` (centres undefined) [Ifenprodil tartrate]: the “scaled lipid accumulation score” value was 0.252.

As for `CC(C(O)c1ccc(O)cc1)N1CCC(Cc2ccccc2)CC1` (centres undefined) [Ifenprodil hemitartrate], the “scaled lipid accumulation score” value under setting [1] was 0.45.

On to `C[C@@H](CN1CCC(Cc2ccccc2)CC1)[C@@H](O)c1ccc(O)cc1` [Ro 25-6981 maleate], for which the “scaled lipid accumulation score” value under setting [1] was 0.284.

Regarding `Nc1nc(=S)c2ncn([C@@H]3O[C@H](CO)[C@@H](O)[C@H]3O)c2[nH]1` [Thioguanosine], the “scaled lipid accumulation score” value was 0.076.

For `CCCCC[C@H](O)/C=C/[C@@H]1[C@H](CCCCCCC(=O)O)[C@@H](O)C[C@H]1O` [8-iso Prostaglandin F1.alpha.], the “scaled lipid accumulation score” value under setting [2] is at most 0.

Consider `CCCCC/C=C\C/C=C\C/C=C\CCCCC(=O)O` [Gamma-linolenic acid (18:3 n-6)], for which the “scaled lipid accumulation score” value under setting [2] was 0.024.

With `CCCCC/C=C\C/C=C\C/C=C\CCCCC(=O)O` [.gamma.-Linolenic Acid], the “scaled lipid accumulation score” value under setting [2] was 0.011.

In the case of `OCCOCCN1CCN(C(c2ccccc2)c2ccc(Cl)cc2)CC1` (centres undefined) [Hydroxyzine dihydrochloride], the “scaled lipid accumulation score” value is 0.453.

With `Cl.Clc1ccc(CCCOCCCN2CCCCC2)cc1`, under setting [1], the “scaled lipid accumulation score” value is 1.05 (active).

Consider `OCCOCCN1CCN(C(c2ccccc2)c2ccc(Cl)cc2)CC1` (centres undefined) [Hydroxyzine pamoate], for which the “scaled lipid accumulation score” value is 0.044 (library stock concentration: 2.6 mM) and 0.142 under setting [1].

Take `OC(CCCN1CCCCC1)(c1ccccc1)c1ccccc1` [Diphenidol HCl]: the “scaled lipid accumulation score” value runs as follows: under setting [3], at most 0; under setting [1], 0.007.

For `OC(CCCN1CCCCC1)(c1ccccc1)c1ccccc1` [Diphenidol hydrochloride], the “scaled lipid accumulation score” value is 0.315.

Regarding `OCCOCCN1CCN(C(c2ccccc2)c2ccc(Cl)cc2)CC1` (centres undefined) [Hydroxyzine 2HCl], the “scaled lipid accumulation score” value is, setting by setting: under setting [3], 0.1; under setting [1], 0.631.

`CCCCC[C@H](O)/C=C/[C@@H]1[C@@H](C/C=C\CCCC(=O)NCCO)[C@@H](O)C[C@H]1O` [Prostaglandin F2.alpha. Ethanolamide]: the “scaled lipid accumulation score” value under setting [2] was at most 0.

With `Nc1ncnc2c1ncn2[C@@H]1O[C@H](CO)C[C@@H]1O` [3'-deoxydenosine], the “scaled lipid accumulation score” value under setting [1] is at most 0.

The values above are taken from the supplement of paper PMC9135407.
